Compound activity as filed in PubChem.
TDP1 cell noCPT = qHTS for Inhibitors of human tyrosyl-DNA phosphodiesterase 1 (TDP1): qHTS in cells in absence of CPT | actives 15% (n = 420,000) | DT40 Tdp1-/- hTDP1 cells, no CPT, ATP luminescence, 48 h | Potency, µM (top dose mostly 46.2 µM), for the others: at the top dose activity change, negative = growth inhibition, most hits filed as inhibitors; further: nearly all actives have a fitted effect of over 55% in size
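A cellular qHTS used chicken DT40 cells lacking endogenous Tdp1 but carrying stably transfected human TDP1. Compounds were applied without camptothecin, and cell growth kinetics were judged by ATP-dependent luminescence after ≥48 hr.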
TDP1 cell CPT = qHTS for Inhibitors of human tyrosyl-DNA phosphodiesterase 1 (TDP1): qHTS in cells in presence of CPT | chicken DT40 Tdp1-/-;hTDP1 cells + 20 nM CPT, ATP luminescence, 48 h | Potency, µM (top dose mostly 46.2 µM), inactives show at the top dose activity change, negative = growth inhibition, most hits filed as inhibitors | actives 12% (n = 420,000) | AID 686979, 2013; further: nearly all actives have a fitted effect of over 55% in size
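Cell growth measured by CellTiter-Glo luminescence after a minimum 48 h, 37 C compound exposure with 20 nM CPT in Tdp1-knockout DT40 cells stably expressing hTDP1, seeded 400/well; qHTS titration format.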
VP16 counter = VP16 counterscreen qHTS for inhibitors of ROR gamma transcriptional activity | Drosophila S2 Gal4-VP16 UAS-luciferase, luminescence, 20 h | Potency, µM (highest dose often 53.6 µM), without a hit: top-dose activity, negative = inhibition, hits mostly inhibitors | actives 3.5% (n = 310,000) | AID 2546, 2010;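 further: Gal4-VP16 expression switched on by copper sulfate through the metallothionein promoter; nearly all actives have a fitted effect of over 50% in size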
RORgamma inh = qHTS for inhibitors of ROR gamma transcriptional activity; AID 2551, 2010; Nuclear receptor ROR-gamma (Mus musculus), P51450; actives 5.4% (n = 310,000); Potency, µM (titrated, usually from 53.6 µM), for the others: at the highest dose activity change, negative = inhibition, actives largely listed as inhibitors; Drosophila S2 Gal4-RORgamma UAS-luciferase reporter, 20 h; further: nearly all actives have a fitted effect of over 60% in size
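Luciferase reporter read in Schneider cells carrying Gal4-RORγ (mouse) and UAS-Photinus luciferase; cells given compound 1 h before 700 uM copper sulfate induction, then incubated 20 h at ambient temperature.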
ALOX12 inh = Primary qHTS assay for inhibitors of human arachidonate 12S-lipoxygenase (ALOX12): Round 2. actives 1.1% (n = 580,000). Polyunsaturated fatty acid lipoxygenase ALOX12 (Homo sapiens), P18054. Potency, µM (highest dose often 108 µM), for the others: at the top dose activity change, negative = inhibition, hits mostly inhibitors. AID 1671190, 2021. purified 12hLO, xylenol orange hydroperoxide absorbance
Target sequence (P18054 whole entry, looked up): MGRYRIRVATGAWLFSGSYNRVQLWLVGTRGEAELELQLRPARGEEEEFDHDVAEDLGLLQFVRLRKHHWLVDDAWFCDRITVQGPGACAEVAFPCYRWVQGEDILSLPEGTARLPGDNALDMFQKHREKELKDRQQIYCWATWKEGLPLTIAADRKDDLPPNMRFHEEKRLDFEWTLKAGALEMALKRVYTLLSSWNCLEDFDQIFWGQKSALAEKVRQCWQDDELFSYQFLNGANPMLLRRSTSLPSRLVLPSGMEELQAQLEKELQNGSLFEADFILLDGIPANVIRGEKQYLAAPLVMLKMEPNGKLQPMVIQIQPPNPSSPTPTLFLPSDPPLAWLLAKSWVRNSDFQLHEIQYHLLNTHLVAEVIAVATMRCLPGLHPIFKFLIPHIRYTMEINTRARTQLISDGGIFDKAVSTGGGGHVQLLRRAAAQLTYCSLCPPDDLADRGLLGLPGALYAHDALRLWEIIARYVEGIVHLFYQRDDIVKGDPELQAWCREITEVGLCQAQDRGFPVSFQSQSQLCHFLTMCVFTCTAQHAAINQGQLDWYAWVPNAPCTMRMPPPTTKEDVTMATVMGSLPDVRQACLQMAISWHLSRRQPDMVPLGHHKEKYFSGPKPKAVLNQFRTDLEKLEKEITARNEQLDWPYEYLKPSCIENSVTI
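Purified human 12hLO at 150 nM in 25 mM Hepes, 0.01% Triton X-100, pH 7.0, preincubated 15 min at room temperature with compound. Reaction started with 40 uM arachidonic acid, 30 min at room temperature. Hydroperoxide measured by Fe-xylenol orange, 573/405 nm absorbance ratio.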
ELG1 DNA repair = qHTS screen for small molecules that inhibit ELG1-dependent DNA repair in human embryonic kidney (HEK293T) cells expressing luciferase-tagged ELG1; HEK293T ELG1-luciferase reporter, luminescence, 16 h; DNA damage induced by 5-fluorouridine; Potency, µM (titrated, usually from 46.1 µM), without a hit: top-dose activity change, negative = inhibition, usual class: inhibitors; actives 2.3% (n = 330,000); AID 504467, 2011; further: nearly all actives have a fitted effect of over 55% in size
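In this reporter screen, reduction of luminescence relative to DMSO vehicle indicated activity. Compounds and 5-fluorouridine were added together to 2,000 cells per well, incubated for 16 hr at 37 °C, then developed with ONE-Glo.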
Active calls of the source: *; ? = inconclusive; . = no result given; [ ] = dose if it differs, or a comment. Hits are enriched below; roughly 15% of the tested compounds scored in any of these assays. The call rests on the fitted dose curve; in most records, active means well fitted curve in the direction sought with a large enough effect; inconclusive means small, poorly fitted or top-dose-only effect, or another doubt; inactive means no such curve, though single readings can be large; an effect the other way counts as inactive or inconclusive. On the % scale 0 is the no-effect control and ±100 the full control effect; potency means the concentration at half of the fitted maximal effect.

SMILES | TDP1 cell noCPT | TDP1 cell CPT | VP16 counter | RORgamma inh | ALOX12 inh | ELG1 DNA repair
CC(C)Cn1c(N)c(C(=O)COC(=O)Cc2cccc(C(F)(F)F)c2)c(=O)n(C)c1=O | 20.6µM* | 16.4µM* | . | . | -5.8% | ?
COc1ccccc1NS(=O)(=O)c1cc(NC(=O)c2ccc(NC(C)=O)cc2)ccc1N1CCOCC1 | 5.8µM* | 2.31µM* | . | . | ? | .
CCOc1ccc(C(=O)NCc2ccco2)cc1OC | -2.5% | -9.3% | -25.1% | ? | 7.3% | 2.5%
Cn1cccc1C(=O)C(=O)Nc1ccc(F)c(F)c1 | -0.9% | -3.2% | ? | ? | -4.1% | ?
O=C(CC1SC(=O)NC1=O)Nc1ccc(Cl)cc1 (centres undefined) | 9.2µM* | 3.26µM* | ? | ? | -12.1% | -18.3%
COc1ccccc1-c1nnc(C2CCN(S(=O)(=O)c3ccc(F)c(C)c3)CC2)o1 | ? | 14.6µM* | . | . | 3.1% | .
O=S(=O)(NCCO)c1ccc(Cl)c(Cl)c1Cl | . | . | . | . | -20.6% | .
COC(=O)COc1ccc(-c2nnc(Nc3ccc(OC)cc3)c3ccccc23)cc1 | . | . | . | . | -1.9% | .
Cc1nn(Cc2c(Cl)cccc2Cl)c(C)c1NC(=O)c1cc(C(C)C)on1 | 20.6µM* | 18.4µM* | ? | ? | -2.2% | ?
O=C(N/N=C/c1ccc2c(c1)OCO2)c1cc(-c2ccccc2)nc2ccccc12 | 10.3µM* | 20.6µM* | ? | ? | -12.2% | ?
Cc1ccc(-c2csc(NC(=O)c3cccc(S(=O)(=O)N4CCN(C)CC4)c3)n2)cc1 | 18.4µM* | ? | -11.3% | -5.5% | 0.0% | ?
CC(C)CC(/C(O)=C(\C#N)c1nc2ccccc2[nH]1)N1C(=O)c2ccccc2C1=O (centres undefined) | -22.7% | -17.3% | 20µM* | 7.94µM* | ? | ?
CN(C)CC1(O)CCCN(Cc2cccc3ncccc23)C1 (centres undefined) | . | . | . | . | 121.6% | .
O=C(CCCc1ccccc1)Nc1ccccc1[N+](=O)[O-] | 20.6µM* | 10.3µM* | 9.6% | 26.2% | -17.2% | ?
CCc1cc2c(NCc3ccco3)ncnc2s1 | 13µM* | 18.4µM* | ? | ? | ? | -0.6%
O=C(CC1CCCC1)NCc1ccccn1 | . | . | . | . | 6.3% | .
Cn1c(N)c(C(=O)COC(=O)COc2ccc(Br)cc2)c(=O)n(C)c1=O | -1.4% | 10.1% | . | . | -3.8% | 9.4%
CCN(CC)C(=O)CSc1nnc(-c2cc3ccccc3cc2O)n1CC | 9.2µM* | 0.92µM* | 0.8% | -1.6% | ? | ?
COc1ccccc1C(=O)N/N=C(\C)CC(=O)Nc1ccc(Cl)cn1 | -13.5% | 12.0% | 21.9% | -39.5% | 53.0% | 11.4%
COc1ccc(C2Cn3cnc(C(=O)N4CCC(C(=O)Nc5ccccc5F)CC4)c3CO2)cc1 (centres undefined) | . | . | . | . | 53.5% | .
CCOC(=O)N1CCN(S(=O)(=O)c2ccc(OCC)c(C)c2)CC1 | 9.2µM* | ? | ? | 6.1% | -23.6% | ?
Cc1cc(C)c2nccc(C)c2c1 | 2.6% | -11.8% | . | . | . | .
CCOC(=O)c1ccc(NC2c3ccccc3C(=O)N2c2cccnc2)cc1 (centres undefined) | 10.3µM* | 11.6µM* | 6.9% | -8.4% | 23.7% | 13.9%
CN1C(=O)Cc2cc(S(=O)(=O)CCC(=O)N3CCN(c4cccc(Cl)c4)CC3)ccc21 | 8.2µM* | 20.6µM* | . | . | -5.2% | .
COc1ccccc1CCNC(=O)C(=O)NCC(c1ccco1)S(=O)(=O)c1cccs1 (centres undefined) | ? | 20.6µM* | . | . | 1.0% | .
SMILES | TDP1 cell noCPT | TDP1 cell CPT | VP16 counter | RORgamma inh | ALOX12 inh | ELG1 DNA repair
CC(C)CCNC(=O)CCCN1C(=O)c2ccccc2Sc2ncccc21 | ? | 14.6µM* | . | . | 0.0% | .
c1csc(CNc2nc(-c3ccc4c(c3)OCO4)nc3ccccc23)c1 | ? | ? | ? | -16.2% | 11.2µM* | .
Cc1sc2nc(C(C)C)nc(SCC(=O)NC3CC3)c2c1C | 16.4µM* | 16.4µM* | ? | 0.4% | 22.2% | -2.5%
Cc1oc(-c2nc(C#N)c(NC(C)c3ccccc3)o2)cc1S(=O)(=O)N(C)C (centres undefined) | . | . | . | . | -2.9% | .
O=C1COc2ccc(S(=O)(=O)N3CCCC3)cc2N1 | 1.7% | -14.8% | -6.5% | -0.5% | 0.0% | 15.2%
Cc1ccc(CN2CCC(CNc3ncnc4onc(-c5ccc(Cl)cc5)c34)CC2)cc1 | 16.4µM* | 18.4µM* | . | . | 3.9% | .
COc1ccccc1N1CCN(S(=O)(=O)c2ccc(NC(C)=O)cc2)CC1 | -26.5% | -0.6% | -7.5% | 29.3% | 12.6% | 7.5%
Cc1ccc(CNC2CC3CCC2(C)C3(C)C)s1 (centres undefined) | . | . | . | . | 26.7% | .
C=CCSC1=N/C(=C\C=C\c2ccccc2)C(=O)S1 | . | . | . | . | 14.1µM* | .
Cc1ccc(-c2ccc(C(=O)Nc3ccccc3)o2)c2ccccc12 | ? | ? | ? | ? | -18.4% | 0.2%
CCCCNC(=O)/C(=C\c1ccc([N+](=O)[O-])o1)NC(=O)c1ccccc1 | ? | 16.4µM* | 3.5% | ? | -22.7% | ?
Cc1cccc(Nc2nnc(Cc3ccccc3)c(=O)[nH]2)c1 | . | . | . | . | -9.9% | .
COc1ccc(CNC(=O)C2(CC3CC(c4ccccc4)=NO3)CCN(C(=O)C3(C)CC3)CC2)cc1 (centres undefined) | -22.3% | ? | . | . | -11.5% | .
CCOc1ccc(C(=O)Nc2cccc3cccnc23)cc1 | -8.0% | -20.3% | 13.1% | -22.3% | 5.7% | 25.7%
O=C(Nc1ccccc1F)N1CC2CCC(C1)N2Cc1cccc(-c2ccsc2)c1 | . | . | . | . | 13.0%[6.33 µM] | .
N#C/C(=C(/O)COC(=O)c1ccc(Cl)c(S(=O)(=O)N2CCOCC2)c1)c1nc2ccccc2[nH]1 | -8.3% | 6.8% | 7.08µM* | 3.55µM* | -17.9% | ?
COc1ccccc1CCNC(=O)C(=O)NCC(c1cccs1)S(=O)(=O)c1cccs1 (centres undefined) | ? | ? | . | . | -29.4% | .
